Results published in PubChem BioAssay AID1159580 (chemical genetic matrix, 2015).
Screen size: about 5,500 compounds; about 2,000 (36%) were called active. Not shown: some 18% with an inconclusive outcome. No stated cut-off is given here; in the data, active means normalized growth mostly below about 0.91 (no sharp cut-off); inconclusive means no clear call, values can overlap the other calls; inactive means mostly above about 0.92. The list shows a part of the results.

Assay: chemical genetic growth profiling, strain panel (AID 1159580);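 further: tested at 20 µM; growth read once vehicle control cultures reached saturation at 30 °C; 1 = growth at the plate median or of vehicle wells; lower values mean less growth of the strain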
Conditions: growth OD

Measured: normalized growth

OC(CNCCc1cccs1)COc1ccccc1 (stereo not given)
inactive: S. cerevisiae deletion strains, locus YAL013W, strain DEP1, hits give low values 0.995 | S. cerevisiae deletion strains, locus YBR229C, strain ROT2, hits give low values 0.987 | S. cerevisiae deletion strains, locus YCL061C, strain MRC1, hits give low values 0.994 | S. cerevisiae deletion strains, locus YDL101C, strain DUN1, hits give low values 0.999 | S. cerevisiae deletion strains, locus YDL134C, strain PPH21, hits give low values 0.986 | S. cerevisiae deletion strains, locus YDR150W, strain NUM1, hits give low values 0.976 | S. cerevisiae deletion strains, locus YEL061C, strain CIN8, hits give low values 0.998 | S. cerevisiae deletion strains, locus YGR078C, strain PAC10, hits give low values 0.989 | S. cerevisiae deletion strains, locus YHR030C, strain SLT2, hits give low values 0.934 | S. cerevisiae deletion strains, locus YHR087W, strain rtc3, hits give low values 0.998 | S. cerevisiae deletion strains, locus YJR043C, strain POL32, hits give low values 0.994 | S. cerevisiae deletion strains, locus YJR075W, strain HOC1, hits give low values 1.01 | S. cerevisiae deletion strains, locus YKL190W, strain CNB1, hits give low values 0.982 | S. cerevisiae deletion strains, locus YLR039C, strain RIC1, hits give low values 0.944 | S. cerevisiae deletion strains, locus YLR058C, strain SHM2 (second series), hits give low values 0.991 | S. cerevisiae deletion strains, locus YLR085C, strain ARP6, hits give low values 1.08 | S. cerevisiae deletion strains, locus YLR262C, strain YPT6, hits give low values 0.831 | S. cerevisiae deletion strains, locus YML094W, strain GIM5, hits give low values 1.06 | S. cerevisiae deletion strains, locus YMR219W, strain ESC1, hits give low values 1 | S. cerevisiae deletion strains, locus YMR263W, strain SAP30, hits give low values 0.99 | S. cerevisiae deletion strains, locus YMR307W, strain GAS1, hits give low values 1.13 | S. cerevisiae deletion strains, locus YNL153C, strain GIM3, hits give low values 0.995 | S. cerevisiae deletion strains, locus YNL298W, strain CLA4 (second series), hits give low values 0.964 | S. cerevisiae deletion strains, locus YNL322C, strain KRE1, hits give low values 1 | S. cerevisiae deletion strains, locus YNR030W, strain Alg12, hits give low values 1 | S. cerevisiae deletion strains, locus YOL006C, strain TOP1, hits give low values 0.939 | S. cerevisiae deletion strains, locus YPL055C, strain LGE1, hits give low values 1.03 | S. cerevisiae deletion strains, locus YPL241C, strain CIN2, hits give low values 1.02 | S. cerevisiae deletion strains, locus YPR135W, strain CTF4, hits give low values 0.949 | S. cerevisiae strains, strain wild type, hits give low values 0.967
